# Mtb hypoxia inh = Mtb hypoxia fluorescent reporter inhibition; M. tuberculosis hypoxia-regulated fluorescent reporter, fluorescence; AID 1159583; actives 0.1% (n = 300,000); fluorescence inhibition, % (test concentration not listed); in the data active = fluorescence inhibition mostly above about 23%, no sharp cut-off; inactive = mostly below about 17%
# GDH-TPI counter-1 = inhibits GDH-TPI coupling enzymes, artifact for Mtb FBA screen; actives 1.2% (n = 360,000); AID 588335; GDH-TPI coupled enzyme counterscreen, NADH absorbance; inhibition, % at 4.8 µM; in the data active = inhibition above about 30%;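 note: 0% = DMSO wells and 100% = wells lacking the enzyme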
# Mtb FBA inh = inhibits M. tuberculosis FBA enzyme. P9WQA3. purified M. tuberculosis FBA, fluorescence read-out. inhibition, % at 1 µM. actives 2.3% (n = 360,000). AID 588726; in the data active = inhibition above about 27%;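 note: 0% = vehicle and 100% = reference inhibitor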
# Target sequence (P9WQA3 whole entry, looked up): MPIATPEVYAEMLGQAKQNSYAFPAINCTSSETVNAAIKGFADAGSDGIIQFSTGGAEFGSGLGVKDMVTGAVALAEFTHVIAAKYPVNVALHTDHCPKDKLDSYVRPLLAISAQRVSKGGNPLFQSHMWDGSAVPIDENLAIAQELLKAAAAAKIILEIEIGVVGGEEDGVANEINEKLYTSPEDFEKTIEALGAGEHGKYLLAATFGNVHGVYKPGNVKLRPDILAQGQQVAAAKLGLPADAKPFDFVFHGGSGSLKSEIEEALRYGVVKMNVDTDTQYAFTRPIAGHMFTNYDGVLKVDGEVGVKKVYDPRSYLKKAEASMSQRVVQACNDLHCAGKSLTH
# DUSP3 inh = DUSP3 (human) phosphatase inhibition. P51452. recombinant VHR phosphatase, pNPP absorbance. inhibition, % at 13.3 µM. actives 0.52% (n = 290,000); in the data active = inhibition above about 50%
# Target sequence (P51452 whole entry, looked up): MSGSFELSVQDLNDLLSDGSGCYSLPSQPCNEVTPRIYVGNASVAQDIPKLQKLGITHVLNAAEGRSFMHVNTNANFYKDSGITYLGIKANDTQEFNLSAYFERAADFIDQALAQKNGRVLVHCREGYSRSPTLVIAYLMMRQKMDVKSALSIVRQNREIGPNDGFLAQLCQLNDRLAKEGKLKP
# Mtb betalactam = beta-lactam sensitization of Mtb H37Rv; actives 0.27% (n = 330,000); M. tuberculosis H37Rv growth with meropenem, percent inhibition; inhibition, % at 25 µM; AID 434955;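 note: growth measured after seven days incubation then overnight dye step; 0% = bacteria only wells and 100% = bacteria with antibiotic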
# Mtb FBA inh conf = Mtb FBA inhibition, confirmed; shares compounds with Mtb FBA inh; purified M. tuberculosis FBA, fluorescence read-out; inhibition, % at 1 µM; actives 78% (n = 5,600); AID 651616; in the data active = inhibition above about 27%;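 note: 0% = vehicle wells and 100% = reference inhibitor wells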
# GDH-TPI counter-2 = GDH-TPI inhibition counter-screen for FBA inhibitors. shares compounds with Mtb FBA inh. inhibition, % at 1 µM. actives 81% (n = 5,600). GDH-TPI coupled enzyme counterscreen, fluorescence; in the data active = inhibition above about 10%
# GDH-TPI dose = inhibits GDH-TPI coupling enzymes in dose response; actives 79% (n = 170); GDH-TPI coupled enzyme assay, fluorescence, artifact counterscreen; shares compounds with Mtb FBA inh; IC50, µM
# Numbers without * were called inactive; / = no result shown; + = active, no number. Compounds with a hit are over-represented: about 3.6% of the library has one in this group of screens. Unless noted, the rule behind the calls is not given here.
SMILES,Mtb hypoxia inh,GDH-TPI counter-1,Mtb FBA inh,DUSP3 inh,Mtb betalactam,Mtb FBA inh conf,GDH-TPI counter-2,others
N#Cc1c(N=C/C=C/c2ccccc2)sc2c1CCCC2,-5,/,/,/,/,/,/,
Cc1cccc(NC(=O)[C@@H]2CCCN2C(=O)OC(C)(C)C)c1C,2,7,0,-2,-11,/,/,
COc1ccc(-c2cc3nc4c(c(=O)n3[nH]2)CCC4)cc1,-16,11,38*,6,-3,151*,129*,
N#Cc1c(N)oc(-c2ccco2)c1-c1ccco1,13,12,33*,18,13,42*,26*,
Cc1cccc2c(C(=O)O)c3cccc(C)c3nc12,-1,25,95*,/,-2,52*,55*,
COc1ccc2oc(C(F)(F)C(F)F)cc(=O)c2c1,/,14,43*,19,-8,75*,52*,
CCOC(=O)N1CCC(NC(=O)CSCc2nc(-c3sccc3C)oc2C)CC1,6,16,40*,19,2,1,-1,
CCN1CC=C2C(C#N)=C(N)C(C#N)(C#N)C(CCc3ccccc3)C2C1 (stereo not given),7,8,36*,13,-3,74*,65*,
CCC(C)(O)C(=O)NC1CCCN1C(=O)C=Cc1ccccc1 (stereo not given),0,/,/,/,/,/,/,
Cn1ncnc1SCc1cn2cccnc2n1,2,8,130*,26,0,/,/,
COC(=O)c1ccc(COc2ccc3ccc(=O)oc3c2)o1,-10,6,12,3,9,/,/,
Cc1ccc2cc(C=NNc3nc4ccccc4[nH]3)c(Cl)nc2c1,6,/,/,/,/,/,/,
COc1ccc(-c2nc3ncnn3cc2C)cc1F,-6,-4,73*,-21,-7,+,+,
O=C(NN=Cc1cccc(Oc2ccccc2)c1)c1cccc(Br)c1,3,/,/,/,/,/,/,
CC(=O)OCC1OC(c2ccccc2)C(OC(C)=O)C(OC(C)=O)C1OC(C)=O (stereo not given),6,-4,0,23,-11,/,/,
CN(C)C(=NO)c1c(Cl)cccc1Cl,16,/,/,/,/,/,/,
Cc1c(OCc2nn[nH]n2)ccc2c3c(c(=O)oc12)CCC(C)C3 (stereo not given),-1,27,107*,0,-12,+,155*,
O=c1c2c3c(sc2ncn1N=Cc1ccc(Br)o1)CCCC3,4,/,/,/,/,/,/,
CCn1c(SCC(=O)Nc2ccc(-c3nc4ccc(C)cc4s3)cc2)nnc1-c1ccccc1,/,/,/,63,-1,/,/,
Cc1c(NS(=O)(=O)c2cc(C(=O)N3CCCC(C)C3)ccc2Cl)c(=O)n(-c2ccccc2)n1C (stereo not given),1,2,0,/,2,/,/,
CCCn1c(=NC(=O)c2ccc3c(c2)OCO3)c(C#N)cc2c(=O)n3cccc(C)c3nc21,/,/,/,3,/,/,/,
COc1cc(-c2cc(C(=O)NCc3ccco3)c3ccccc3n2)cc(OC)c1OC,-3,14,-2,6,8,/,/,
COCCCNC(=O)c1c(N)n(/N=C/c2ccccn2)c2nc3ccccc3nc12,/,8,-3,25,/,/,/,
O=C(NCCCN1CCOCC1)c1cc(-c2ccc(Cl)s2)nc2ccccc12,13,14,64*,/,-8,172*,145*,
NC(=O)C1CCN(C(=O)COc2ccc3c4c(c(=O)oc3c2)CCCC4)CC1,/,24,79*,1,0,166*,136*,
SMILES,Mtb hypoxia inh,GDH-TPI counter-1,Mtb FBA inh,DUSP3 inh,Mtb betalactam,Mtb FBA inh conf,GDH-TPI counter-2,others
O=C1CC2c3c(cccc3CN1Cc1ccccc1Br)CC(O)C2O (stereo not given),6,/,/,/,/,/,/,
COC(=O)C1=C(c2ccc(C(C)=O)cc2)CC2CCC1N2C(=O)NC1CCCCC1 (stereo not given),6,/,/,/,/,/,/,
CCOc1cc(C=NNC(=O)c2cc(-c3ccccc3)nc3ccccc23)ccc1O,-12,/,/,/,/,/,/,
COc1cccc(-c2nn(-c3ccc(F)cc3)cc2C(=O)NCC2CCCO2)c1 (stereo not given),-3,-9,47*,/,-6,+,+,
Cc1c(C(=O)OCC(=O)N2CCCC(C)C2)oc2ccccc12 (stereo not given),1,-7,6,/,2,/,/,
Cc1ccccc1CC(=O)Nc1ccc2c(c1)c(=O)n(C)n2-c1ccccc1F,/,13,104*,/,/,82*,72*,
N#Cc1nc(-c2ccccc2)oc1NCCCn1ccnc1,2,11,100*,0,1,139*,89*,
COc1ccc2oc(C(=O)OCC(=O)N3CCN(C(C)=O)CC3)c(C)c2c1,-9,-1,43*,/,2,59*,42*,
O=[N+]([O-])c1cccc(-c2ccc(C=NNC(=S)Nc3cccc(F)c3)o2)c1,16,/,/,/,/,/,/,
CC[C@@]12C(=O)N(c3cccc(Br)c3)C(=O)N1C(c1ccc(Br)cc1)C1C(=O)N(C(C)(C)C)C(=O)C12 (stereo not given in full),3,/,/,/,/,/,/,
CSc1ncc(C(=O)Nc2cccc(S(N)(=O)=O)c2)n1-c1ccccc1,14,-3,39*,48,2,168*,132*,
COc1cc(/C=N/c2oc(-c3ccccc3)cc2C#N)ccc1O,/,48*,47*,-9,1,+,+,
Cc1ccc(CNC(=O)COc2cc(O)c3c(c2)OC(C)(C)CC3=O)cc1,/,2,2,13,-7,/,/,
CNc1cc(-c2cccc(OC)c2F)nc2ccnn12,/,7,109*,/,/,90*,62*,
CN1CCCC(C(=O)c2ccccc2)C1 (stereo not given),4,-7,0,5,-6,/,/,
CC(OC(=O)c1ccc(Cl)c(S(=O)(=O)N2CCc3ccccc32)c1)C(=O)Nc1ncc(Cl)cc1Cl (stereo not given),9,3,64*,8,0,35*,24*,
CC(C)C1S/C(=N/N=Cc2ccco2)NC1=O (stereo not given),3,/,/,/,/,/,/,

# Source: PubChem
